PubChem BioAssay AID1159580 (chemical genetic matrix, 2015)
The whole screen tested about 5,500 compounds, of which about 2,000 (36%) were called active. Inconclusive results (about 18%) are left out. Rule as the data show it: active = normalized growth mostly below about 0.91 (no sharp cut-off); inconclusive = no clear call, values can overlap the other calls; inactive = mostly above about 0.92. Some of the results follow.

Experiment: chemical genetic growth profiling, strain panel (AID 1159580);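 also: tested at 20 µM; growth read once vehicle control cultures reached saturation at 30 °C; 1 = growth at the plate median or of vehicle wells; lower values mean less growth of the strain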
Details: growth OD

Measured: normalized growth

CC(=O)OCC(=O)[C@@]1(O)CCC2C3CCC4=CC(=O)CC[C@]4(C)[C@@]3(F)[C@@H](O)C[C@@]21C (stereo partly specified)
inactive: S. cerevisiae deletion strains, locus YJR066W, strain TOR1, active compounds read low 0.939 | S. cerevisiae deletion strains, locus YKL009W, strain mrt4, active compounds read low 0.973 | S. cerevisiae deletion strains, locus YKL068W, active compounds read low 1.01 | S. cerevisiae deletion strains, locus YKL085W, strain MDH1 (second series), active compounds read low 1.01 | S. cerevisiae deletion strains, locus YKL085W, strain MDH1, active compounds read low 1.01 | S. cerevisiae deletion strains, locus YKL160W, strain elf1, active compounds read low 1.03 | S. cerevisiae deletion strains, locus YKL190W, strain CNB1, active compounds read low 1 | S. cerevisiae deletion strains, locus YKR001C, strain vps1, active compounds read low 0.987 | S. cerevisiae deletion strains, locus YKR026C, strain gcn3, active compounds read low 1.02 | S. cerevisiae deletion strains, locus YKR091W, strain srl3, active compounds read low 1 | S. cerevisiae deletion strains, locus YLL001W, strain dnm1, active compounds read low 1.03 | S. cerevisiae deletion strains, locus YLL026W, active compounds read low 1.01 | S. cerevisiae deletion strains, locus YLL041C, strain sdh2, active compounds read low 1.01 | S. cerevisiae deletion strains, locus YLR027C, strain aat2, active compounds read low 1.02 | S. cerevisiae deletion strains, locus YLR039C, strain RIC1, active compounds read low 1.04 | S. cerevisiae deletion strains, locus YLR058C, strain SHM2, active compounds read low 1.01 | S. cerevisiae deletion strains, locus YLR102C, strain apc9, active compounds read low 1.01 | S. cerevisiae deletion strains, locus YLR113W, strain HOG1, active compounds read low 0.992 | S. cerevisiae deletion strains, locus YLR221C, strain rsa3, active compounds read low 1.02 | S. cerevisiae deletion strains, locus YLR258W, strain gsy2, active compounds read low 1.01 | S. cerevisiae deletion strains, locus YLR262C, strain YPT6 (second series), active compounds read low 1.03 | S. cerevisiae deletion strains, locus YLR262C, strain YPT6, active compounds read low 1.01 | S. cerevisiae deletion strains, locus YLR268W, strain sec22, active compounds read low 0.985 | S. cerevisiae deletion strains, locus YLR320W, strain mms22, active compounds read low 1.05 | S. cerevisiae deletion strains, locus YLR330W, strain CHS5, active compounds read low 1.01 | S. cerevisiae deletion strains, locus YLR342W, strain FKS1 (second series), active compounds read low 1.02 | S. cerevisiae deletion strains, locus YLR342W, strain FKS1, active compounds read low 1.01 | S. cerevisiae deletion strains, locus YLR357W, strain rsc2, active compounds read low 1.01 | S. cerevisiae deletion strains, locus YLR370C, strain arc18, active compounds read low 1.02 | S. cerevisiae deletion strains, locus YLR371W, strain rom2, active compounds read low 1 | S. cerevisiae deletion strains, locus YLR384C, strain iki3, active compounds read low 1.02 | S. cerevisiae deletion strains, locus YLR418C, strain cdc73, active compounds read low 1.01 | S. cerevisiae deletion strains, locus YML016C, strain PPZ1, active compounds read low 1 | S. cerevisiae deletion strains, locus YML032C, strain rad52, active compounds read low 0.992 | S. cerevisiae deletion strains, locus YML120C, strain ndi1, active compounds read low 1.03 | S. cerevisiae deletion strains, locus YML124C, strain tub3, active compounds read low 1.01 | S. cerevisiae deletion strains, locus YMR058W, strain fet3, active compounds read low 1.02 | S. cerevisiae deletion strains, locus YMR078C, strain ctf18, active compounds read low 1.01 | S. cerevisiae deletion strains, locus YMR125W, strain sto1, active compounds read low 1.01 | S. cerevisiae deletion strains, locus YMR129W, active compounds read low 1.01 | S. cerevisiae deletion strains, locus YMR205C, strain PFK2, active compounds read low 1.02 | S. cerevisiae deletion strains, locus YMR223W, strain ubp8, active compounds read low 1.03 | S. cerevisiae deletion strains, locus YMR231W, strain pep5, active compounds read low 1.01 | S. cerevisiae deletion strains, locus YMR307W, strain GAS1, active compounds read low 1.01 | S. cerevisiae deletion strains, locus YNL067W, strain RPL9B, active compounds read low 0.998 | S. cerevisiae deletion strains, locus YNL071W, strain lat1, active compounds read low 1.02 | S. cerevisiae deletion strains, locus YNL128W, strain TEP1, active compounds read low 1.02 | S. cerevisiae deletion strains, locus YNL153C, strain GIM3, active compounds read low 1.01 | S. cerevisiae deletion strains, locus YNL183C, strain NPR1, active compounds read low 0.957 | S. cerevisiae deletion strains, locus YNL209W, strain ssb2, active compounds read low 1.01 | S. cerevisiae deletion strains, locus YNL233W, strain BNI4, active compounds read low 1 | S. cerevisiae deletion strains, locus YNL248C, strain rpa49, active compounds read low 1.02 | S. cerevisiae deletion strains, locus YNL271C, strain bni1, active compounds read low 1.01 | S. cerevisiae deletion strains, locus YNL298W, strain CLA4, active compounds read low 0.986 | S. cerevisiae deletion strains, locus YNL307C, strain MCK1, active compounds read low 1.02 | S. cerevisiae deletion strains, locus YNL322C, strain KRE1 (second series), active compounds read low 1.02 | S. cerevisiae deletion strains, locus YNR049C, strain mso1, active compounds read low 1.01 | S. cerevisiae deletion strains, locus YNR052C, strain pop2, active compounds read low 1 | S. cerevisiae deletion strains, locus YOL012C, strain htz1 0.967 | S. cerevisiae deletion strains, locus YOL147C, strain pex11, active compounds read low 1 | S. cerevisiae deletion strains, locus YOR001W, strain rrp6, active compounds read low 1 | S. cerevisiae deletion strains, locus YOR061W, strain CKA2, active compounds read low 1.01 | S. cerevisiae deletion strains, locus YOR069W, strain VPS5, active compounds read low 1.01 | S. cerevisiae deletion strains, locus YOR070C, strain gyp1, active compounds read low 1.03 | S. cerevisiae deletion strains, locus YOR080W, strain dia2, active compounds read low 1.01 | S. cerevisiae deletion strains, locus YOR083W, strain WHI5, active compounds read low 1.03 | S. cerevisiae deletion strains, locus YOR106W, strain vam3, active compounds read low 1.03 | S. cerevisiae deletion strains, locus YOR136W, strain idh2, active compounds read low 0.989 | S. cerevisiae deletion strains, locus YOR144C, strain elg1, active compounds read low 1 | S. cerevisiae deletion strains, locus YOR184W, strain ser1, active compounds read low 0.997 | S. cerevisiae deletion strains, locus YOR231W, strain MKK1, active compounds read low 1 | S. cerevisiae deletion strains, locus YOR265W, strain rbl2, active compounds read low 1.02 | S. cerevisiae deletion strains, locus YOR270C, strain vph1, active compounds read low 1.03 | S. cerevisiae deletion strains, locus YOR290C, strain snf2, active compounds read low 0.997 | S. cerevisiae deletion strains, locus YOR316C, strain cot1, active compounds read low 1.01 | S. cerevisiae deletion strains, locus YPL051W, strain arl3, active compounds read low 1.04 | S. cerevisiae deletion strains, locus YPL078C, strain atp4, active compounds read low 1.02 | S. cerevisiae deletion strains, locus YPL106C, strain sse1, active compounds read low 1.02 | S. cerevisiae deletion strains, locus YPL240C, strain hsp82, active compounds read low 0.994 | S. cerevisiae deletion strains, locus YPL256C, strain CLN2, active compounds read low 1 | S. cerevisiae deletion strains, locus YPR119W, strain clb2, active compounds read low 0.997 | S. cerevisiae deletion strains, locus YPR141C, strain kar3, active compounds read low 1 | S. cerevisiae deletion strains, locus YPR163C, strain tif3, active compounds read low 1 | S. cerevisiae deletion strains, locus YPR167C, strain met16, active compounds read low 0.999 | S. cerevisiae deletion strains, strain wtn01, active compounds read low 0.995 | S. cerevisiae strains, strain wild type, active compounds read low 1.01
